# Test results from article PMC4336329 (PLoS ONE, 2015).
# In all, about 310,000 compounds went through this assay and about 14,000 (4.5%) showed an effect of 50% or more. The effect is printed as a negative number. What follows is part of a selection rich in strong results, with near analogues and random picks from the rest.
# Target: human ether-à-go-go-related gene (hERG) potassium channel (human, UniProt Q12809)
# Assay: primary screen, population patch clamp on CHO cells stably expressing hERG; higher = less effect of the substance
# 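Note: peak tail current of the secondary pulse compared with the same well before compound.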
# Sequence of human ether-à-go-go-related gene (hERG) potassium channel (Q12809 whole entry, looked up): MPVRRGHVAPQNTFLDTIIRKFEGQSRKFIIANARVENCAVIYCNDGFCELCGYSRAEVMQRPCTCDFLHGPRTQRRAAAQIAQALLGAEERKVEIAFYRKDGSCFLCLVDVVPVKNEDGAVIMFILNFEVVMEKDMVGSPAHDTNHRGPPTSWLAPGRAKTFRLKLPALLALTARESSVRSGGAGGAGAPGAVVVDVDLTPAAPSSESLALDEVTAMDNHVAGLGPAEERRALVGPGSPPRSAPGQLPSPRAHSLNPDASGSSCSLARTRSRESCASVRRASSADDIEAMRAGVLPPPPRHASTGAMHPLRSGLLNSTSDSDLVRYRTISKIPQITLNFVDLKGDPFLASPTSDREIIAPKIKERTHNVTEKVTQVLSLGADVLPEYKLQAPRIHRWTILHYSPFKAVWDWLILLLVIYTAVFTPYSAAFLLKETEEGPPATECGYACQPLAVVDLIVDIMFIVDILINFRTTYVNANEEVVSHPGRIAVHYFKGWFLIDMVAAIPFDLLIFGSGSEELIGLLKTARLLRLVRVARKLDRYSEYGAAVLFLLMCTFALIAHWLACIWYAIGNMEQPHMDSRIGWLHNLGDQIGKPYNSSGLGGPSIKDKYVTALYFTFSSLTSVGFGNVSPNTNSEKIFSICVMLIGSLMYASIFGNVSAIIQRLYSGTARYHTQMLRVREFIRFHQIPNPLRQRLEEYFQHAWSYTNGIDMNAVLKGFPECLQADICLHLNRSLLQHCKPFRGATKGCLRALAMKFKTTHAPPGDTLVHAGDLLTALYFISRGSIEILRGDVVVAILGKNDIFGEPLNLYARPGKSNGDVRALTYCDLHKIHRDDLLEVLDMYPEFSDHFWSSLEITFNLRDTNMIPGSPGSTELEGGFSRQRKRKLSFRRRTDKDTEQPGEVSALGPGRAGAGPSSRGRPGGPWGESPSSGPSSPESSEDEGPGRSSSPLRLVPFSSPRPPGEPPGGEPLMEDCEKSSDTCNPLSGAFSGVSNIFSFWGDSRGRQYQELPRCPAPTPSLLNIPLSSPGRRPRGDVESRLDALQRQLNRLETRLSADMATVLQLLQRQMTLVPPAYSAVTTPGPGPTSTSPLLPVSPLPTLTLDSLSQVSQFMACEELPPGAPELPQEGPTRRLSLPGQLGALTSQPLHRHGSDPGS
row,Structure (SMILES),"hERG current change (%, negative = inhibition) at 10uM"
1,Cc1ccnc(SCC(=O)N2CCN(c3cccc(Cl)c3)CC2)n1,-25.2%
2,CC(=O)O.Cc1ccc(C2C(C(=O)c3cccs3)=C(O)C(=O)N2c2ccc(S(N)(=O)=O)cc2)cc1 (centres unmarked),16.5%
3,O=C(Cc1ccc(-n2c(=O)c3ccccc3n(Cc3ccccc3Cl)c2=O)cc1)NCC1CCCO1 (centres unmarked),-1.93%
4,COC(=O)c1ccc(CSc2nnc(CS(=O)Cc3ccc(Br)cc3)n2-c2ccccc2)cc1 (centres unmarked),-12%
5,O=C(NCCc1ccccc1)/C(=C/c1ccco1)c1ccccc1,-13.8%
6,COc1ccc(C(=O)OCn2nnc3ccccc3c2=O)cc1OC,8.71%
7,COCCn1c(SCc2nnc(-c3ccc(OC)c(OC)c3)o2)nnc1-c1ccncc1,1.42%
8,COc1ccc2[nH]c(CN3CCN(CCC(C)C)C(CCO)C3)c(C)c2c1 (centres unmarked),23.5%
9,CCOc1ccc(-n2c(SCC(=O)Nc3cc(C(=O)O)ccc3Cl)nc3ccccc3c2=O)cc1,28.8%
10,CN(CC(=O)Nc1cccc(F)c1)C(=O)c1ccc(NC2CC2)c([N+](=O)[O-])c1,-68.5%
11,CC(C)C[C@@H](CSc1ccc(Br)cc1)N1CCN(C)CCC1=O,-64.7%
12,O=C(Nc1nc2ccccc2n1CCN1CCCCC1)c1ccc(Cl)cc1,-13.2%
13,O=C(CCc1nnc2ccc(N3CCCC3)nn12)Nc1ccc(F)cc1F,8.27%
14,COc1cccc(CN2CCNC(=O)C2CC(=O)O)c1OC (centres unmarked),11.4%
15,Cc1cccc(C)c1OCC(O)CN1CCN(c2ccccn2)CC1 (centres unmarked),-35.5%
16,CCN(CC)CCNC(=O)c1cn(CC)c2ccc(S(=O)(=O)N(C)C3CCCCC3)cc2c1=O,-67.2%
17,O=S(=O)(c1cccc(C(F)(F)F)c1)N1CCC(c2nc3ccccc3[nH]2)CC1,0.277%
18,O=C(NC1CCS(=O)(=O)C1)c1cccc(S(=O)(=O)N2CCCCCC2)c1 (centres unmarked),1.79%
19,O=C(O)C(=O)O.c1ccc(CN2CCN(CCOCCOc3cccc4ccccc34)CC2)cc1,-43.3%
20,C#CC[N+](C)(C)CC#Cc1ccc(C)cc1.[Br-],6.33%
21,C=CCS(=O)(=O)N1CCCC(N(C)CCc2ccc(OC)c(OC)c2)C1 (centres unmarked),-16.1%
22,O=C(C1CCN(S(=O)(=O)c2cccnc2)CC1)N1CCN(c2ccc(Cl)cc2)CC1,-56.2%

row,Structure (SMILES),"hERG current change (%, negative = inhibition) at 10uM"
1,CCc1nnc(NC(=O)CSc2nnc(-c3ccoc3C)n2-c2cccc(C)c2)s1,-58.3%
2,CCOc1ccc(N=C(/C(C(=O)C(=O)N2CCOCC2)=C(\O)c2ccccc2)c2ccccc2)cc1,27.7%
3,N#Cc1ccccc1NC(=S)NC(=O)C1CCC1,9.95%
4,Cc1ccc(-c2csc3nc4c5ccccc5c(NCCCN5CCOCC5)nn4c(=O)c23)cc1,2.7%
5,Cc1nc(SCC(=O)N2CCCCC2)c2c(C)c(C)sc2n1,-11.7%
6,O=C(Nc1nc2ccccc2n1CCN1CCOCC1)c1ccccc1,-6.69%
7,COc1ccc(CCC(C)NCCc2ccc(Cl)cc2Cl)cc1 (centres unmarked),-71.8%
8,COc1ccc(OC)c(N(CC(=O)Nc2cccnc2)S(=O)(=O)c2ccc(OC)c(OC)c2)c1,-17.9%
9,CC1(C)CC(=O)C2=C(C1)OC(/N=C/N1CCOCC1)=C(C#N)C2c1ccccc1 (centres unmarked),-11%
10,O=C(C1CCCN(c2ncnc3c2nc2n3CCCCC2)C1)N1CCN(c2cccc(Cl)c2)CC1 (centres unmarked),-72.8%
11,CC(C)C1N=C2c3ccccc3N=C(SCC#N)N2C1=O (centres unmarked),5.14%
12,COc1ccccc1N1CCN(C(=O)c2sc3nc(-c4ccccc4)cn3c2C)CC1,-35%
13,C/C(=N\Nc1nc2ccccc2[nH]1)c1ccccn1,-72.8%
14,Cc1cc(=O)[nH]c(N2CCN(C(=O)c3ccco3)CC2)n1,14%
15,CCN(CC(=O)NCc1ccc(Cl)cc1)C(=O)CSc1cccc(C(F)(F)F)c1,-23.3%
16,NNC(=O)CN1C(CN2CCOCC2)=Nc2ccc(Br)cc2C1c1ccccc1 (centres unmarked),-48.9%
17,CN(CC(=O)Nc1ccc(Cl)cc1)S(=O)(=O)c1ccc2c(c1)n(C)c(=O)c(=O)n2C,16.3%
18,COc1ccccc1/C=C/C=N/n1c(-c2ccc(F)cc2)n[nH]c1=S,6.25%
19,O=C(N/N=C\c1c(O)ccc2ccccc12)c1ccc(O)cc1,14.3%
20,CCN1CCN(CCCNC(=O)CCc2nc(-c3ccc(OC)cc3)no2)CC1,-2.35%
21,COc1ccc(CCNC(=O)c2ccc(-c3cccc([N+](=O)[O-])c3)o2)cc1OC,-26.7%
22,O=S(=O)(c1ccc2c(c1)OCCO2)N1CCC(c2nc3ccc(Cl)cc3[nH]2)CC1,-56.6%
